Sampled rows, rich in hits. Any-hit rate of the full collection: about 0.68%.
Rv3671c protease: inhibitors of M. tuberculosis serine protease Rv3671c | AID 2606 | inhibition, % at 5.96 µM | P9WHR9 | hit rate 0.048% among 320,000; in the data active = inhibition above about 38%;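 note: extracellular domain of Rv3671c used as enzyme; 0% = enzyme with DMSO and 100% = no enzyme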
Target sequence (P9WHR9 whole entry, looked up, the tested form may be a part): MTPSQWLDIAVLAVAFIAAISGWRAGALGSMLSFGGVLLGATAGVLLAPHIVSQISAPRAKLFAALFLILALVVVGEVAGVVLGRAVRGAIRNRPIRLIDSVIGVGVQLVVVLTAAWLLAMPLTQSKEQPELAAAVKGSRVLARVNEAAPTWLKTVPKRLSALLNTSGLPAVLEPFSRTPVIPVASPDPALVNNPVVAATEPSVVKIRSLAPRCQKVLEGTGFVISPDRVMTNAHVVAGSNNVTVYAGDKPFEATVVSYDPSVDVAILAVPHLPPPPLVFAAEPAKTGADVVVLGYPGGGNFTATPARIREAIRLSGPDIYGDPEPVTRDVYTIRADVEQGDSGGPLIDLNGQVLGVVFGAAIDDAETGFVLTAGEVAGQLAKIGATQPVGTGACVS
Mtb betalactam: beta-lactam sensitization of Mtb H37Rv; inhibition, % at 25 µM; M. tuberculosis H37Rv growth with meropenem, percent inhibition; hit rate 0.27% among 330,000; call rule not given here;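 note: growth measured after seven days incubation then overnight dye step; 0% = bacteria only wells and 100% = bacteria with antibiotic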
Sa RN4220 lethal: S. aureus RN4220 growth inhibition. hit rate 0.33% among 330,000. inhibition, % (no concentration beside the values). OD600, 16 h. AID 1259311; in the data active = inhibition above about 85%;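 note: plate controls were untreated cells for no effect and reference antibiotic for full effect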
Sa ugtP lethal: kills S. aureus RN4220 lacking UgtP; growth inhibition, % (test concentration not listed); hit rate 0.54% among 330,000; S. aureus RN4220 ugtP deletion, OD600 growth, 16 h; in the data active = growth inhibition above about 68%;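 note: plate controls were untreated wells for no effect and antibiotic for full effect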
Mtb UGM inh: inhibitors of M. tuberculosis UDP-galactopyranose mutase. P9WIQ1. purified UGM, fluorescence polarization probe displacement. inhibition, % at 10 µM. hit rate 0.06% among 320,000. AID 504406; in the data active = inhibition above about 10%, passing the limit was not always enough; inconclusive = no clear call, values can overlap the other calls
Mtb hypoxia rep: Mtb hypoxia fluorescent reporter inhibition | M. tuberculosis hypoxia-regulated fluorescent reporter, fluorescence | hit rate 0.1% among 300,000 | fluorescence inhibition, % (test concentration not listed); in the data active = fluorescence inhibition mostly above about 23%, no sharp cut-off; inactive = mostly below about 17%
* marks the source's active call; other numbers are inactive results; ? = inconclusive; / = not tested or not shown; + = active, no number.

SMILES	Rv3671c protease	Mtb betalactam	Sa RN4220 lethal	Sa ugtP lethal	Mtb UGM inh	Mtb hypoxia rep
COc1ccc(-c2csc(COC(=O)C(C)(C)C)n2)cc1	10.3	-6.4	7.1	27.2	0.0	16.3
COc1ccccc1N1CCN(C2CCCN(C(=O)CCC(=O)N(C)C)C2)CC1 (stereo not given)	-9.2	0.8	2.4	7.1	10.3*	14.9
CCOC(=O)C(O)(NC(=O)c1cccnc1)C(F)(F)F (stereo not given)	3.0	-1.2	83.7*	58.4	-1.6	/
CCOC1OC(C(=O)NCc2nc3ccccc3[nH]2)=CC(C2CCCCC2)C1CCCO (stereo not given)	/	/	2.7	2.0	/	16.3
COC(=O)[C@]1(Cc2ccccc2)NC(c2ccc(-c3ccc(OC)cc3)cc2)C2C(=O)N(C)C(=O)C21 (stereo not given in full)	/	/	4.5	-12.8	/	6.6
O=C(N/N=C/c1ccc([N+](=O)[O-])o1)c1cc(-c2ccc(-c3ccccc3)cc2)nc2ccccc12	-25.8	98.9	/	/	-0.2	/
O=C(NC1CCCCC1)c1sc(=S)n2c1[nH]c(=O)c1ccccc12	7.3	-5.2	99.9*	99.8*	4.9	2.6
O=C(Nc1ccc(Cl)cc1)c1cc2c(cc1O)[nH]c1ccccc12	29.7	100.0	95.0*	97.9*	-0.1	15.1
C=C1CC2C3CCc4cc(OC)ccc4C3CC[C@]12C (stereo not given in full)	/	/	-10.4	88.6*	/	12.8
O=C(CSc1nnc(-c2ccco2)o1)NCCc1ccccc1	-1.2	99.2	0.9	3.7	-1.2	38.2*
CC1(C)OC2C(COS(=O)(=O)O)OC(n3cc(Br)c(=O)[nH]c3=O)C2O1 (stereo not given)	/	/	2.4	2.8	/	14.0
COC(=O)c1ccc(S(=O)(=O)c2ccc([N+](=O)[O-])cc2)cc1	-5.8	22.2	/	/	-0.9	/
CCOC(=O)C1=C(C)OC(N)=C(C#N)C12C(=O)N(C)c1ccccc12 (stereo not given)	5.1	2.1	90.5*	74.1	-3.3	8.7
CC(=O)Nc1ccc2[nH]c3ccccc3c2c1	2.0	7.2	-2.1	-6.1	0.9	14.1
COC1(OC)N=C(N)C2(C#N)C(c3ccccc3)NC(C)=CC12C#N (stereo not given)	3.8	0.4	-2.7	-11.2	-0.3	/
Cc1cc(NCCCN2CCOCC2)n2ncc(-c3ccc(Cl)cc3)c2n1	0.3	4.1	-10.2	-2.0	0.3	7.0
Cc1ccc(NC(=S)NN=Cc2c(C)[nH]c3ccccc23)cc1	/	/	91.8*	88.3*	/	0.9
O=C1/C(=C\c2ccc(O)c(O)c2)SC(=S)N1Cc1ccccc1	/	9.7	76.3	98.9*	-0.7	20.9
CC(C)Oc1cccc(C(=O)NC(=S)Nc2ccc(N3CCN(C)CC3)cc2)c1	0.0	38.4	5.8	97.7*	0.9	17.9
NC(=O)C[n+]1cccc2ccccc21	4.0	0.6	2.4	-0.7	11.3*	6.7
Cc1cc2[nH]c3c(c[n+](C)c4ccccc34)c2cc1C	-1.3	99.8	19.9	13.2	-1.5	64.5*
CCOc1cc(C=NO)cc(Br)c1OCc1ccc(Cl)cc1	/	/	-7.7	90.9*	/	5.5
N#C/C(=N\Nc1ccc(Cl)cc1)C(=O)c1ccsc1	2.1	-9.6	/	/	2.4	/
CO[C@@]12[C@H](COC(N)=O)C3=C(C(=O)C(C)=C(N)C3=O)N1C[C@@H]1N[C@@H]12	-0.5	99.4	/	/	-2.0	/
Cc1cc(=O)[nH]c2ccccc12	-2.6	-7.6	0.6	-0.9	-0.1	/
SMILES	Rv3671c protease	Mtb betalactam	Sa RN4220 lethal	Sa ugtP lethal	Mtb UGM inh	Mtb hypoxia rep
Cc1cccc(/C=C/C(=O)c2cc(Br)ccc(=O)c2O)c1	9.7	98.8	98.9*	99.0*	-1.0	/
COC(=O)C1=C(c2cccc(C#N)c2)CC2CCC1N2C(=O)N1CCC(O)CC1 (stereo not given)	/	/	2.6	-0.7	/	7.2
CCOc1ccc2c(c1)c(N=O)c(O)n2C	-9.8	1.9	4.1	89.9*	2.3	11.3
O=C1c2cccc3cccc(c23)C(=O)N1CCN1CCN(C(=S)Nc2ccccc2)CC1	-14.6	2.9	92.7*	97.8*	-0.9	13.0
Cn1nc(C(F)(F)F)c(/C=N/OC(=O)c2ccccc2)c1Cl	-0.4	8.2	/	/	0.4	/
CCn1c(O)c(C2=c3ccccc3=NC2=O)c2cc(Br)ccc21	0.9	80.0	99.8*	100.7*	1.7	6.5
Cc1[nH]c2ccccc2c1/C=N/NC(=S)NC(C)C	18.4	-2.1	/	/	0.7	/
Cc1nn(C)c(C)c1NC(=O)Nc1cccc(C(F)(F)F)c1	4.7	-9.4	5.0	-5.0	-0.2	14.2
CC1(C)S[C@@H]2[C@H](NC(=O)Cc3ccccc3)C(=O)N2[C@H]1C(=O)O	6.3	?	99.6*	100.2*	-2.3	0.4
Cc1ccc(C(NC(=O)C(C)C)c2cc([N+](=O)[O-])c3cccnc3c2O)cc1 (stereo not given)	10.2	15.5	91.6*	95.1*	1.8	6.0
CC(C)n1c(NCCO)nc2ccccc21	7.7	0.6	2.9	0.1	-0.4	-0.1
CCCC(=O)N1CCN(c2ccc(NC(=S)NC(=O)c3cccc(C)c3)cc2)CC1	-1.2	73.7	94.4	+	1.1	3.5
COc1ccc(NC(=O)Nc2ccc3c(c2)CC(=O)N(C(C)CO)CC(C)C(CN(C)C(=O)Nc2ccccc2)O3)cc1 (stereo not given)	/	/	2.0	-7.7	/	6.4
CC(C)(C)C(=O)OCc1nc(-c2ccc(Cl)cc2)cs1	2.9	-4.6	0.9	91.7*	0.9	-1.7
O=c1oc(CCCO)cc2ccc(C=Cc3cccc([N+](=O)[O-])c3)cc12	/	/	-0.5	-1.2	/	1.8
CCN(CC)S(=O)(=O)c1ccc(NC(=S)NC(=O)CC(C)C)cc1	-3.2	-2.4	-2.4	89.0*	0.5	8.3
O=C(C=Cc1ccccc1)c1cc(Br)ccc1O	/	/	3.3	17.5	/	13.9
COc1ccc2c(c1)C(C)=CC(C)(C)N2S(=O)(=O)c1ccc(NC(C)=O)cc1	-17.9	-1.2	/	/	3.6	/

Assay outcomes: PubChem, several laboratories
